Measured values reported in PubChem BioAssay AID1992 (Sanford-Burnham Center for Chemical Genomics, 2009).
Hit rate of the full screen: of about 50,000 compounds, about 350 (0.7%) were called active. The full list was thinned out, with actives kept by preference. A number with no mark means an inactive call. Cut-off read from the data, not from the text of the source: active = inhibition above about 60%; inactive = the rest.

What follows are molecules tested against Dual specificity protein phosphatase 3 (Homo sapiens) (UniProt P51452) (assay: human DUSP3 activity blockers – biochemical, colorimetric, HTS, primary screen (AID 1992)). Conditions: recombinant VHR phosphatase, colorimetric substrate read-out; at 20 µM; active compounds read high.
Sequence of Dual specificity protein phosphatase 3 (Homo sapiens) (P51452 whole entry, looked up): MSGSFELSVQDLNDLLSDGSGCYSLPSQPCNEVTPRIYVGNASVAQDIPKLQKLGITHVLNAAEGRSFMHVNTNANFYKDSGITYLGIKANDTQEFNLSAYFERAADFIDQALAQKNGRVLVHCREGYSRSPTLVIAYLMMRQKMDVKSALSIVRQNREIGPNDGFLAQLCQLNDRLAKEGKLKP

SMILES	inhibition
Cc1cc(Cl)ccc1NC1=CC(=O)CC(c2ccccc2)C1 (stereo not drawn)	-7.1%
O=c1oc2c(-c3cc(Cl)ccc3Cl)cc(O)cc2s1	14%
Cc1[nH]n(-c2ccc(Cl)cc2)c(=O)c1/C=N/NC(=O)c1ccccc1[N+](=O)[O-]	-37.1%
O=C1C=CC2=C3Oc4c(ccc5cc(O)ccc45)C(c4ccccc4C(=O)O)C3C=CC2=C1 (stereo not drawn)	85.5% (active)
CCN(C=NC1=NN(c2ccccc2)CC1)CC	2.7%
COc1ccc(NC(=O)/C=C/c2cccc([N+](=O)[O-])c2)cc1	-2.5%
O=C(NCCCn1ccnc1)c1ccccc1[N+](=O)[O-]	5.9%
Nc1nnc(CCC(=O)c2ccccc2)s1	78.1% (active)
CC(=O)Nc1ccc(S(=O)(=O)Nc2cccc(-c3nc4ccccc4[nH]3)c2)cc1	-3%
CCOC(=O)C1=C(O)CSC1=Nc1ccc(F)cc1	104% (active)
Cc1c(N(C(=O)c2cccc(Cl)c2)C(C)C)c(=O)n(-c2ccccc2)n1C	-7.9%
CC1=C(C(=O)OCc2ccccc2)C(c2ccc(C(F)(F)F)cc2)CC(=O)N1 (stereo not drawn)	8.1%
CCOC(=O)c1ccc(NC(=O)c2cc(OCC)cc(OCC)c2)cc1	-14.7%
CCOc1ccc(-n2c(O)c(C=C3C=CC=N3)c(=O)[nH]c2=O)cc1	3%
COc1ccc(N2C(=O)C=CC2=O)c([N+](=O)[O-])c1	58.9% (active)
CCOC(=O)C1=C(O)/C(=C\c2cccc([N+](=O)[O-])c2)SC1=Nc1ccc(OC)cc1	-20.7%
Cc1ccc(/C=N/c2nc3ccc(Br)cc3s2)c(O)c1	-5%
CCCOc1ccc(C(=O)Nc2ccc(N(CC)CC)cc2)cc1	-10.9%
COc1ccc(Nc2ncnc3ccc(Br)cc23)cc1	0.8%
CCOC(=O)c1c(NC(=O)Cc2ccc(Cl)cc2)sc(C(=O)Nc2cccc(OC)c2)c1C	-1.7%
CC(=O)N1c2ccc3ccccc3c2C2C=CCC2C1c1ccc(F)cc1 (stereo not drawn)	-6.5%
COC(=O)Nc1ccc(S(=O)(=O)N2CCN(c3ccccc3OC)CC2)cc1	-59.1%
Cc1cccc(NC(=O)CCCOc2ccccc2)c1C	-23.5%
CN(C)/C=C(/Cl)C=C1C(=O)c2ccccc2C1=O	-2.3%
CC(=O)N(C1=C(Cl)C(=O)c2ccccc2C1=O)c1cccc(Br)c1	84.5% (active)

SMILES	inhibition
Oc1ccc(Br)cc1/C=N/Nc1ccccn1	-11%
CCOc1ccc(N2C(=O)NC(=O)/C(=C/c3ccc(-c4ccccc4[N+](=O)[O-])o3)C2=O)cc1	19%
CC(C)(C)c1cc(N2C(=O)C(=O)/C(=C(\O)c3ccccc3)C2c2cccc([N+](=O)[O-])c2)no1 (stereo not drawn)	10.1%
Cc1ccc(-c2cc(C(=O)N3CC(C)CC(C)C3)c3ccccc3n2)cc1C (stereo not drawn)	30.2%
Cc1cc(C)c2cccc(NC(=S)NC(=O)c3cccc([N+](=O)[O-])c3)c2n1	-0.4%
Fc1cnc(NN=Cc2cccs2)nc1N1CCOCC1	-10.8%
O=C(NN1CCOCC1)c1cccc(F)c1	-10.6%
COc1ccccc1/C=N/NC(=O)CCc1c(C)n[nH]c1C	-1.8%
C=CCN1C(=O)/C(=C\c2cccn2-c2cccc([N+](=O)[O-])c2)C(=O)NC1=S	85.9% (active)
Cc1cc(C)c(NS(=O)(=O)c2ccc3ccccc3c2)c(C)c1	-0.6%
Nc1ccc2nc(Sc3nc4ccc([N+](=O)[O-])cc4s3)sc2c1	-10.9%
COc1ccc(N/C(C)=C/C(=O)c2ccc(F)cc2)cc1	-8.4%
Nc1nnc(SCC(=O)NCc2ccccc2)s1	-7%
CCOC(=O)CCCN1C(=O)/C(=C/c2ccccc2)SC1=S	-3.8%
CSc1nc(SC)c2c3c(sc2n1)COC(C)(C)C3	4.5%
Cc1cc(C)c2nc3s/c(=C\c4ccc(-c5ccccc5C(=O)O)o4)c(=O)n3c2c1	69.3% (active)
O=C(CN(c1cccc(Br)c1)S(=O)(=O)c1ccccc1)N1CCOCC1	-30.2%
O=C(Nc1ccccc1C(=O)O)c1ccc(NC(=O)c2cccs2)cc1	-7.6%
C/C(=N\NC(=O)c1cccc(Cl)c1)c1ccccc1O	-3.8%
O=[N+]([O-])c1nonc1NCn1nnc2ccccc21	-8%
CCOC(=O)c1c(NC(=O)c2ccc(OC)c(OC)c2)sc(C(=O)Nc2ccc(C)cc2C)c1C	-18.8%
O=C(CC1Nc2ccccc2NC1=O)Nc1ccccc1NC(=O)CC1Nc2ccccc2NC1=O (stereo not drawn)	97.7% (active)
O=C(Nc1cccc2ccccc12)c1ccc(-c2ccccc2)cc1	-1.1%
Cc1ccc(NC(=O)CC2Nc3cc(C)c(C)cc3NC2=O)cc1 (stereo not drawn)	33.7%
c1ccc(-c2nnc(SC3CCCC3)nc2-c2ccccc2)cc1	-9.1%

SMILES	inhibition
S=c1n(CN2CCOCC2)nc(-c2ccccc2Cl)n1-c1ccccc1	-3.8%
Cc1ccc2c(N)c(C(=O)c3ccccc3)sc2n1	-19.7%
Cc1cc(/C=C2/NC(=O)NC2=O)c(C)n1-c1ccc(Cl)cc1	-8.6%
O=C(NCc1ccccn1)Nc1ccc(Cl)cc1	25.4%
COc1ccc(C(=O)N2CCN(Cc3cccc(OC)c3OC)CC2)cc1OC	-15.2%
O=C(O)CCN1C(=O)/C(=C/c2ccc(-c3cc(Cl)ccc3Cl)o2)SC1=S	73% (active)
COC(=O)c1ccc(/C=N/Nc2nncc(-c3ccccc3)n2)cc1	-34%
CC1=C(C(=O)c2ccccc2)C(c2ccc([N+](=O)[O-])cc2)NC(=O)N1 (stereo not drawn)	-1.5%
O=C1c2cccc3cc(Br)cc(c23)C(=O)N1Nc1ccccc1	-21.6%
COc1ccc(CCNS(=O)(=O)c2cccc([N+](=O)[O-])c2)cc1	8.5%
COc1cc(C(=O)Nc2cccc3nsnc23)cc(OC)c1OC	-4.9%
O=C(O)c1cc(-c2ccc(C=C3C(=O)c4ccccc4C3=O)o2)ccc1O	9.3%
COc1ccccc1C1CC(c2ccc(F)cc2)=NN1c1ccccc1 (stereo not drawn)	-3.2%
COc1ccccc1-n1c(=S)[nH]c2ccccc2c1=O	5.2%
CCOC(=O)c1sc(C)c(C(N)=O)c1N	0.2%
O=C1N/C(=N/N=C/c2ccc3c(c2)OCO3)SC1c1ccccc1 (stereo not drawn)	-3.2%
COc1ccc(OC)c(/C=C/C(=O)Nc2ccc(N(C)C)cc2)c1	-29.5%
O=C(Nc1cc(Cl)cc(Cl)c1)C1COc2ccccc2O1 (stereo not drawn)	-3%
Cc1ccc(-c2ccc(C)cc2N)c(N)c1	-3%
CCOC(=O)c1ccc(NC(=O)/C(C#N)=C2\NC(C)(C)Cc3ccccc32)cc1	-14%
CCN(CC)c1ccc(NC(=O)c2oc3ccccc3c2C)cc1	7.4%
CCOC(=O)Cc1csc(NC(=O)COc2cc(C)ccc2C(C)(C)C)n1	5.7%
O=C(O)c1cc(-c2ccc(/C=N/Nc3ccc(Cl)c(Cl)c3)o2)ccc1Cl	89.1% (active)
